# PGC1a acetyl inh = lowers PGC1a acetylation signal in U2OS cells; AID 651687; inhibition, % at 15.6 µM; actives 0.17% (n = 350,000); AlphaScreen anti-acetyl-lysine; with virally co-expressed GCN5 acetyltransferase;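 active = every replicate shows inhibition of at least 40%; inconclusive = mean inhibition at least 40% but some replicate below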;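 note: 0% = neutral control wells and 100% = positive control wells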
# PvdQ acylase = P. aeruginosa PvdQ acylase inhibition; AID 488965; actives 0.063% (n = 340,000); inhibition, % at 10 µM; purified PvdQ acylase, fluorescence plate reader; in the data active = inhibition above about 30%, passing the limit was not always enough; inconclusive = no clear call, values can overlap the other calls;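 note: 0% = vehicle neutral wells and 100% = reference inhibitor wells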
# miR-122 sensor = inhibitors of miR-122 in Huh7 cells. Huh7 miR-122 Renilla luciferase sensor, 48 h; neutral wells = 0, positive control = 100. activation (reporter increase), % at 12.5 µM. actives 0.3% (n = 340,000). AID 602342;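 active = mean replicate activation score at least 90 and every replicate individually at or above 90; inconclusive = only one of the two criteria met; inactive = neither criterion met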;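 note: higher luciferase means less miR-122 activity so hits act as miR-122 inhibitors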
# Statin myotox sup = suppression of simvastatin myotoxicity; C2C12 myotubes + simvastatin, ATP luminescence, 48 h; scaled: DMSO 0, geranylgeraniol control 100; rescue of ATP level, % at 7.49 µM; actives 0.78% (n = 330,000); AID 602340;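 active = mean ATP rescue above about 67%, or every replicate alone reaching that limit, limit read from the data, passing the limit was not always enough; inconclusive = no clear call, values can overlap the other calls; inactive = mean under the limit and some replicate under it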;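 note: myotubes were challenged with 10 µM simvastatin during compound exposure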
# DENV2 CPE = inhibitors of DENV2 cytopathic effect | DENV2-infected cells, cytopathic effect rescue, plate reader | CPE inhibition, % at 9.99 µM | actives 1.7% (n = 350,000) | AID 651640; in the data active = CPE inhibition above about 20%, passing the limit was not always enough; inconclusive = no clear call, values can overlap the other calls; tested in BHK-21 cells;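 note: 0% = median of neutral control wells and 100% = median of positive control wells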
# Active calls of the source: *; ? = inconclusive; . = no result shown; ! = not confirmed by another sample; [ ] = dose if it differs, or a comment. Most compounds without a hit are left out; they make up all but 2.2% or so of the library.
SMILES,PGC1a acetyl inh,PvdQ acylase,miR-122 sensor,Statin myotox sup,DENV2 CPE
CCS(=O)(=O)N1CCC2(CC1)OCCN2S(=O)(=O)c1ccccc1,.,.,-10,0,39*
COc1ccc([N+](=O)[O-])c(S(=O)(=O)c2ccc(Cl)cc2)n1,45*,-17,.,.,-3
COc1ccc(CC(C)N2CCN(Cc3ccccc3)CC2)c(OC)c1 (stereo not given),-7,-7,4,96*,2
COc1ccc(S(=O)(=O)Nc2ccc3c(c2)CC(=O)N([C@@H](C)CO)C[C@H](C)[C@@H](CN(C)S(=O)(=O)c2ccccc2)O3)cc1,-12,.,-9[16.7 µM],14,-1
CC(C)c1cn(CC[C@H]2CC[C@H](NC(=O)C3CC3)[C@@H](CO)O2)nn1,3,.,.,37,7
CC(=O)N1c2ccc(S(=O)(=O)NCCC(=O)NCCc3ccc(C)cc3)cc2CC1C (stereo not given),-4,-3,4,109*,14
C[C@@H]1CN([C@H](C)CO)C(=O)Cc2cc(NC(=O)CCN3CCOCC3)ccc2O[C@@H]1CN(C)S(=O)(=O)c1ccccc1,8,.,2[16.7 µM],2,7
O=C(C[C@@H]1CC[C@@H](NC(=O)C2CCOCC2)[C@@H](CO)O1)NCc1ccncc1,4,.,.,.,-4
COc1ccc(N(CC(=O)NC2CCCCC2)C(=O)CNC(=O)c2cccs2)cc1,-4,-4,-4,-33,-7
O=C(Nc1ccc(Br)cc1)c1cccc(S(=O)(=O)Nc2cnc3ccccc3c2)c1,.,3,.,.,.
COc1ccc(S(=O)(=O)Nc2ccc3c(c2)CC(=O)N([C@H](C)CO)C[C@@H](C)[C@H](CN(C)Cc2ccc(Cl)c(Cl)c2)O3)cc1,3,.,-24[16.7 µM],110*,38*
C(=C\c1sc(Nc2ccccc2)n[n+]1-c1ccccc1)/c1ccccc1,-9,-6,-3,2,52*
COc1ccc(S(=O)(=O)Nc2ccc3c(c2)C(=O)N([C@@H](C)CO)C[C@H](C)[C@H](CN(C)Cc2ccc4c(c2)OCO4)OCCCC[C@@H](C)O3)cc1,7,.,-9[16.7 µM],11,-6
C[C@@H]1CN([C@@H](C)CO)C(=O)c2cc(C3=CCCCC3)cnc2O[C@H]1CN(C)S(=O)(=O)c1cn(C)cn1,-23,.,-1[16.7 µM],5,7
O=C(Nc1ccc2c(c1)OCO2)N1[C@@H]2CNC[C@H]1C2c1ccc(/C=C/c2ccccc2)cc1 (stereo not given in full),.,.,.,.,79*
C[C@@H]1CCCCO[C@@H](CN(C)Cc2ccc3c(c2)OCO3)[C@@H](C)CN([C@H](C)CO)C(=O)c2cc(NC(=O)NC3CCCCC3)ccc2O1,-3,.,10[16.7 µM],.,-1
N#Cc1ccc(C(=O)NCC(c2ccco2)N2CCCC2)cc1 (stereo not given),2,-15,-10,-1,.
C[C@H](CO)N1C[C@H](C)[C@@H](CN(C)S(=O)(=O)c2ccccc2)Oc2c(NC(=O)Nc3cccc4ccccc34)cccc2C1=O,-16,.,52[16.7 µM],8,168*
CN1CCN(/N=C/c2ccc(OCc3ccccc3)cc2)CC1,?,-7,.,3,23*
OCCN(CCCn1c(-c2ccncc2)nc2ccccc21)c1nc(CN2CCCCC2)cs1,-3,-4,1,66*,-6
C[C@H](CO)N1C[C@H](C)[C@@H](CN(C)Cc2ccc(Oc3ccccc3)cc2)Oc2ccc(NS(=O)(=O)c3ccc(Cl)cc3)cc2C1=O,2,.,-2[16.7 µM],-47,12
CN(C[C@H]1N[C@@H](CO)[C@@H]1c1ccc(C2=CCCC2)cc1)C(=O)c1cccc(F)c1,76*,.,-29[16.7 µM],-475,-9
CC(C)(C)OC(=O)N1CCC[C@@H]1C(=O)NCc1ccccc1,.,.,.,.,0
C[C@H](CO)N1C[C@H](C)[C@H](CN(C)C(=O)Nc2ccc(F)cc2)Oc2c(NC(=O)C3CC3)cccc2C1=O,8,.,3[16.7 µM],-18,35*
COC(=O)[C@@H]1[C@H](CCc2ccccc2)NC(=O)N(Cc2ccccc2)[C@@H]1C,.,-11,.,10,68*
SMILES,PGC1a acetyl inh,PvdQ acylase,miR-122 sensor,Statin myotox sup,DENV2 CPE
Cc1ccc(CN2C(=O)CN(S(C)(=O)=O)CC2(C)C(=O)NC(C)C)cc1 (stereo not given),.,.,.,.,-3
CCCNC(=O)N1CC2(C1)[C@H](c1ccccc1)[C@@H](CO)N2CC1CCOCC1,-16,.,.,.,24*
COc1ccc(S(=O)(=O)N2C[C@H](O)COC[C@H]3O[C@H](CC(=O)NCCCN(C)C)CC[C@@H]32)cc1,-2,.,-5[16.7 µM],0,21*
CCCSc1nc(N)c2c3c(sc2n1)CN(C)CC3,18,-11,-3,99*,.
COc1cc(CNn2nnnc2N)ccc1OCC(=O)NC(C)(C)C,11,-15,1,8,.
C[C@@H]1CCCCO[C@@H](CN(C)S(=O)(=O)c2ccc(F)cc2)[C@@H](C)CN([C@H](C)CO)C(=O)c2cc(NS(=O)(=O)c3cccs3)ccc2O1,-13,.,5[16.7 µM],.,.
Cc1cc(C)cc(C(=O)NC(CC(N)=O)c2ccc(N3CCC(Cc4ccccc4)CC3)c([N+](=O)[O-])c2)c1 (stereo not given),.,-6,.,7,123*
COc1ccc(NC(=O)Nc2ccc3c(c2)C(=O)N([C@@H](C)CO)C[C@@H](C)[C@H](CN(C)C(=O)Cc2ccccc2)OCCCC[C@H](C)O3)cc1,5,.,4[16.7 µM],.,-14
COc1ccc2c3c([nH]c2c1)[C@@H](CO)N(C(=O)c1cccc(F)c1)CC31CCN(C(=O)c2cccc(F)c2)CC1,.,.,.,.,22*
N#C[C@@H]1[C@@H](c2ccccc2C2=CCCCC2)[C@@H](CO)N1C(=O)CN1CCOCC1,-4,.,.,.,30*
CO[C@H]1CN(C)C(=O)c2cc(NC(=O)c3nc4ccccc4s3)ccc2OC[C@H](C)NC[C@H]1C,-2,.,.,-7,16
CN(C)/C=C1/N=C(c2ccccc2)OC1=O,5,4,-7,-6,.
CN(C)C(=O)C[C@H]1CC[C@H]2[C@@H](COC[C@H](O)CN2Cc2ccc(C(F)(F)F)cc2)O1,-4,.,-1[16.7 µM],-4,1
CCCC#Cc1ccc([C@@H]2[C@H]3CN(C(=O)Nc4ccc(F)cc4)CC(=O)N3[C@H]2CO)cc1,-8,.,.,.,42*
N#C[C@@H]1[C@@H](c2ccccc2C2=CCCC2)[C@H](CO)N1C(=O)NC1CCCCC1,-19,.,.,.,-9
C[C@@H]1CN([C@@H](C)CO)C(=O)c2cc(NS(=O)(=O)c3cccs3)ccc2O[C@@H](C)CCCCO[C@H]1CN(C)Cc1ccc2c(c1)OCO2,15,.,-18[16.7 µM],.,37*
COc1ccc(S(=O)(=O)Nc2cccc3c2O[C@@H](CN(C)S(=O)(=O)c2ccc(Cl)cc2)[C@H](C)CN([C@@H](C)CO)C3=O)cc1,0,.,7[16.7 µM],-10,0
C[C@H]1CN([C@@H](C)CO)C(=O)c2cccc(NC(=O)c3ccncc3)c2O[C@@H]1CN(C)CC1CCCCC1,.,.,91*[16.7 µM],14,4

# Compound activity from PubChem BioAssay.
